The text below walks through data of PubChem BioAssay.

Structures are written as SMILES. Active and inactive are the calls of the source.

The nature of the first test: optical density shifts of acrAB sulA E. coli – strain DRC41, OD650, 48 h, E. coli filamentation inducer project, primary screen (AID 1152).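 Note: E. coli MC1000 strain DRC41 lacking acrAB efflux pump and sulA.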 Particulars: higher = more signal, called active from +8 up or from −8 down.
Turning to `O=C1[C@H]2[C@H]3[C@H](O)[C@H](O)CC(=NO[C@@H]4O[C@H](CO)[C@@H](O)[C@H](O)[C@H]4O)[C@H]3CC[C@H]2C(=O)N1c1ccc(F)cc1F`, the z-score was -0.205 (inactive).
Same read-out and setting: the same measure for `CC(=O)OC[C@H]1O[C@@H](ON=C2[C@H]3CCn4c(=O)n(-c5ccccc5)c(=O)n4[C@H]3[C@H](O)[C@@H]3O[C@H]23)[C@H](OC(C)=O)[C@@H](OC(C)=O)[C@@H]1OC(C)=O`: -0.132 (inactive).
Still for that read-out and setting: in the case of `C#CCCCON=C1C[C@@H](O)[C@@H](O)[C@@H]2[C@@H]3C(=O)N([C@@H](C)c4ccccc4)C(=O)[C@@H]3CC[C@@H]12` it was 0.0467 (inactive); in that of `O=C1[C@H]2[C@H]3[C@H](O)[C@H](O)CC(=NOC[C@@H](O)COCc4ccco4)[C@@H]3CC[C@H]2C(=O)N1C1CCCCC1`, 0.38 (inactive); in that of `C[C@]12CCC3c4ccc(OCC5CO5)cc4CCC3C1CC[C@@H]2O` (stereo not given in full), -0.186 (inactive).
For `CCOC(=O)CCN1C(=O)[C@H]2[C@H]3[C@H](O)[C@H](O)CC(=NO[C@@H]4O[C@H](CO)[C@@H](O)[C@H](O)[C@H]4O)[C@H]3CC[C@H]2C1=O`, the z-score was 0.131 (inactive).
With `C=CCOCC1CN2[C@@H](CC[C@@H](C)[C@@H]2c2ccc(Br)cc2)C(=O)O1` (stereo not given in full), the z-score was 0.298 (inactive).
On the same count and under the same terms, in the case of `CO[C@H]1COC(=O)[C@H](C)COC(=O)[C@@H](OCc2ccccc2)C=C[C@@H]1C` it was 0.623 (inactive); in that of `CC(C)=NOC(C)CN1CCCc2nc(C)c(C)cc21` (stereo not given), -0.477 (inactive).

A short description of the next test: probe aLefty1 binding on compound microarray – biochemical, small-molecule microarray, 635/667 nm fluorescence, primary screen (AID 1153).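 Note: score merges spot fluorescence with signal-to-noise ratio from the scanned slide images.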 Particulars: higher = more signal.
`COC(=O)CC=C[C@@H](C)[C@@H](C=NOC(C)CN1CCCCc2nc(C)c(C)cc21)OC` (stereo not given in full) came in with a composite z-score of -0.0501.
Same read-out and setting: the same measure for `CCOC(=O)[C@H](CC(C)C)NC(=O)CCC1CC(OC(=O)NCc2ccc3c(c2)OCO3)CC2(CCCC(COC(=O)NCCc3ccc(Cl)cc3)O2)O1` (stereo not given in full): 0.213; for `CC(CCN1CCc2nc(-c3ccccc3)c(-c3ccccc3)cc2C1)=NO[C@H](C)c1cn([C@H](CO)Cc2ccccc2)nn1`: 0.057; for `CC(CCC(=O)OC[C@H]1O[C@H](C#Cc2ccccc2)C=C[C@@H]1Oc1ccc(C)cc1)=NO[C@H](C)c1cn([C@@H]2COC[C@H]2O)nn1`: -0.191.
Same read-out and setting: the same measure for `CC(CCN1CCc2nc(-c3ccccc3)c(-c3ccccc3)cc2C1)=NOC(C)CN1CCCc2nc(C)c(C)cc21` (stereo not given): 0.0956; for `CCC1=NOC(CCC2CC(OC(=O)NCc3cccc4c3OCO4)CC3(CCCC(COC(=O)NCCc4ccc(Cl)cc4)O3)O2)C1` (stereo not given): -0.103; for `CCOC(=O)CCN1C(=O)[C@H]2[C@@H]3C(=CC[C@H]2C1=O)C(=O)[C@H]1O[C@H]1[C@H]3O`: -0.284.
On to `CON=C(C)CCC(=O)OC[C@H]1O[C@H](C#Cc2ccccc2)C=C[C@@H]1Oc1ccc(C)cc1`, for which the composite z-score was -0.0141.
As to `Cc1cc2c(nc1C)CCCCN2CC(O)CN1CCCc2nc(-c3ccc(Br)cc3)ccc21` (stereo not given), the composite z-score turned out to be 0.345.
The same measure, in the same setting: in the case of `COC(=O)[C@H](C)NC(=O)CCC1CC(OC(=O)NCc2cccc3ccccc23)CC2(CCCC(COC(=O)NCCc3ccccc3OC)O2)O1` (stereo not given in full) it was -0.193; in that of `CC#CCOCCC=C1c2ccccc2[C@@H](OC)[C@@H]1C`, -0.0004.
Same read-out and setting: the same measure for `CCO[C@H](c1cc(OC)cc([N+](=O)[O-])c1OC)[C@H](C)[C@@H](OC)[C@H](C)C=CCC(=O)OC`: 0.0367; for `O=C1[C@H]2[C@H]3[C@H](O)[C@H](O)CC(=NOC[C@@H](O)COCc4ccco4)[C@@H]3CC[C@H]2C(=O)N1c1cccc(Oc2ccccc2)c1`: -0.247.
Same read-out and setting: the same measure for `COC(=O)[C@@H]1CC[C@H](C)[C@@H](c2ccc(Br)cc2)N1C[C@@H](O)CN=[N+]=[N-]`: -0.147.
In turn, `CCOC(=O)[C@H](Cc1ccccc1)NC(=O)CCC1CC(OC(=O)NCc2cccc3ccccc23)CC2(CCCC(COC(=O)NCC3CCCCC3)O2)O1` (stereo not given in full) showed a composite z-score of -0.0662.
The compound `C#CCCCON=C1[C@H]2CCn3c(=O)n([C@@H](CC)c4ccccc4)c(=O)n3[C@H]2[C@H](O)[C@@H]2O[C@H]12` returned a composite z-score of -0.101.
Compound `C[C@@H]1C=CCC(=O)OC[C@H](C)C(=O)N[C@@H](Cc2ccccc2)C(=O)OC1` came in with a composite z-score of -0.0287.
In turn, `Cc1ccc2[nH]c3nc(CCCn4ccnc4-c4ccccc4)nnc3c2c1` returned a composite z-score of 0.0072.
`CC(CCN1CCc2nc(-c3ccccc3)c(-c3ccccc3)cc2C1)=NO[C@@H](C)c1cc(-c2c(C)cc(C)cc2C)no1` returned a composite z-score of -0.0099.
For the compound `O=C1[C@H]2CCn3c(=O)n(Cc4cc5c(cc4Cl)OCO5)c(=O)n3[C@H]2[C@H](O)[C@@H]2O[C@H]12`, the composite z-score is -0.196.
Regarding `CCCNC(=O)OC[C@H]1O[C@H](CCON=C[C@@H](NS(=O)(=O)c2ccc(C)cc2)[C@H](C)C=CCC(=O)OC)C=C[C@@H]1Oc1ccc(OC)cc1`, the composite z-score turned out to be 0.0633.
Still for that read-out and setting: in the case of `CCN1C(=O)[C@H]2[C@H]3[C@H](O)[C@H](O)CC(=NOCC[C@@H]4C=C[C@H](OC(C)=O)[C@@H](COC(C)=O)O4)[C@@H]3CC[C@H]2C1=O` it was -0.125.
On the same count and under the same terms, the same measure for `COc1ccc(O[C@H]2C=C[C@@H](c3ccccc3)O[C@@H]2COC(=O)CCC(C)=NOC[C@@H](O)COCc2ccco2)cc1`: -1.43; for `CC(C)[C@@H](OCc1ccccc1)[C@H](C)C=NOC[C@@H](O)[C@H]1O[C@@H]2OC(C)(C)O[C@@H]2[C@H]1O`: -0.25; for `O=C1C2=CC[C@H]3C(=O)N(Cc4ccccc4)C(=O)[C@H]3[C@H]2[C@H](O)[C@@H]2O[C@H]12`: -0.379.
Still for that read-out and setting: in the case of `COC(=O)[C@H](C)NC(=O)CCC1CC(OC(=O)NCc2ccc3c(c2)OCO3)CC2(CCCC(COC(=O)NCc3ccccc3)O2)O1` (stereo not given in full) it was -0.0061.
Regarding `CC(C)CON=C1C[C@@H](O)[C@@H](O)[C@@H]2[C@@H]3C(=O)N(Cc4ccccc4)C(=O)[C@@H]3CC[C@H]12`, the composite z-score was -0.249.
Same read-out and setting: in the case of `O=C1[C@H]2[C@H]3[C@H](O)[C@H](O)CC(=NO[C@@H]4O[C@H](CO)[C@@H](O)[C@H](O)[C@H]4O)[C@H]3CC[C@H]2C(=O)N1c1ccc(F)cc1F` it was 0.0865; in that of `CC(=O)OC[C@H]1O[C@@H](ON=C2[C@H]3CCn4c(=O)n(-c5ccccc5)c(=O)n4[C@H]3[C@H](O)[C@@H]3O[C@H]23)[C@H](OC(C)=O)[C@@H](OC(C)=O)[C@@H]1OC(C)=O`, 0.106; in that of `C#CCCCON=C1C[C@@H](O)[C@@H](O)[C@@H]2[C@@H]3C(=O)N([C@@H](C)c4ccccc4)C(=O)[C@@H]3CC[C@@H]12`, 0.0824.
On the same count and under the same terms, in the case of `O=C1[C@H]2[C@H]3[C@H](O)[C@H](O)CC(=NOC[C@@H](O)COCc4ccco4)[C@@H]3CC[C@H]2C(=O)N1C1CCCCC1` it was 0.0616; in that of `C[C@]12CCC3c4ccc(OCC5CO5)cc4CCC3C1CC[C@@H]2O` (stereo not given in full), -0.0011.
On the same count and under the same terms, in the case of `CCOC(=O)CCN1C(=O)[C@H]2[C@H]3[C@H](O)[C@H](O)CC(=NO[C@@H]4O[C@H](CO)[C@@H](O)[C@H](O)[C@H]4O)[C@H]3CC[C@H]2C1=O` it was 0.493.
`C=CCOCC1CN2[C@@H](CC[C@@H](C)[C@@H]2c2ccc(Br)cc2)C(=O)O1` (stereo not given in full): the composite z-score was -0.147.
On the same count and under the same terms, the same measure for `CO[C@H]1COC(=O)[C@H](C)COC(=O)[C@@H](OCc2ccccc2)C=C[C@@H]1C`: -0.193; for `CC(C)=NOC(C)CN1CCCc2nc(C)c(C)cc21` (stereo not given): -0.012.
